Source: PubChem
The list is not random: actives were taken first. Their share in the collection is about 2.9%.
GRK2 inh – compounds blocking aptamer binding on GRK2 – biochemical, human GRK2, bead flow cytometry, HTS, primary screen. FAM-aptamer displacement from GRK2. Beta-adrenergic receptor kinase 1 (Homo sapiens), P25098. 330,000 compounds, 0.59% hits. AID 488847, 2010. inhibition of aptamer binding, % at 10 µM;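 active means inhibition of aptamer binding above 40%, roughly 3 SD of noise, on plates passing a quality check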;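 further: median bead fluorescence of bound FAM aptamer so fluorescent compounds give negative values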
PP1 inh – PP1-alpha phosphatase inhibitors, primary screen, counter-screen for PP5 inhibitor project, biochemical, fluorescence, OMFP substrate, single point; inhibition, % at 6.7 µM; Serine/threonine-protein phosphatase PP1-alpha catalytic subunit (Homo sapiens), P62136; 320,000 compounds, 0.9% hits; purified PP1alpha;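 active means inhibition above the mean inhibition of all tested compounds plus 3 SD, computed separately for each screening campaign, cut at about 15% in these data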
Target sequence (P62136 whole entry, looked up): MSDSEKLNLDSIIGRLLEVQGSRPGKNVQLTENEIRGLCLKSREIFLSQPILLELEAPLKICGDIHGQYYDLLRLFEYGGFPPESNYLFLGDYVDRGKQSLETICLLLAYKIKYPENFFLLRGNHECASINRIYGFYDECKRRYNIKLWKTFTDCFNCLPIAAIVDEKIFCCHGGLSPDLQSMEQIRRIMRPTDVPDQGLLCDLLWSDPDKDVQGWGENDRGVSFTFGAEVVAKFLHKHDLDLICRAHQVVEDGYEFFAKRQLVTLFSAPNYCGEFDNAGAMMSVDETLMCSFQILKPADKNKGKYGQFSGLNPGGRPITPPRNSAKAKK
NadD block – inhibitors of S. aureus NadD, primary screen, biochemical, colorimetric, uHTS | 360,000 compounds, 0.78% hits | AID 602399, 2012 | inhibition, % at 20 µM | Nicotinate-nucleotide adenylyltransferase NadD (Staphylococcus aureus N315) | purified NadD enzyme, colorimetric absorbance read-out; in the data active means inhibition above about 26%
Exocytosis inh – LAMP-1 surface exposure blockers, TALL-104 cells – cell-based, flow cytometry, MLPCN library, primary screen; TALL-104 LAMP-1 surface exposure; cells stimulated with thapsigargin and PMA; 360,000 compounds, 0.66% hits; inhibition, % at 10 µM;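 active means inhibition above about 55%, limit read from the data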
Beta2AR agonist – beta2AR agonists driving receptor internalization, primary screen, cell-based, FAP fluorogen, flow cytometry; Beta-2 adrenergic receptor (Homo sapiens), P07550; Am2.2-beta2AR cells; response, % (concentration not given with the values); 340,000 compounds, 0.43% hits; AID 504454, 2011;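 active means response above a set limit, near 3 SD of response in nonfluorescent compounds, cut at about 42% in these data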
B2AR ag CP1 – beta2AR agonists via receptor internalization, confirmation, cell-based, FAP fluorogen, flow cytometry, single point, cherry pick 1 | shares compounds with Beta2AR agonist | Am2.2-beta2AR cells, FAP surface receptor; hits give low values | percent response (surface receptor), % at 10 µM | 1,100 compounds, 25% hits | AID 540358, 2011;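 active means surface receptor percent response at or below 58%, roughly 3 SD from nonfluorescent compounds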
B2AR FAP counter – fluorescence artifact in beta-2AR agonist FAP counterscreen; shares compounds with Beta2AR agonist; Am2.2 cells, FAP fluorogen flow cytometry; hits give low values; calls only at 10 µM; 1,100 tested, under 10 active;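 active means percent response below a set limit in fluorescence channel 1 and below 50% in channel 8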
NadD inh conf – inhibitors of S. aureus NadD, confirmation, biochemical, colorimetric, single concentration; shares compounds with NadD block; purified S. aureus NadD, colorimetric enzyme assay; inhibition, % at 20 µM; 2,000 compounds, 13% hits; AID 624309, 2012; in the data active means inhibition mostly above about 42%, no sharp cut-off; inactive means mostly below about 42%
Exocytosis CP01 – inhibitors of lytic granule exocytosis, confirmation, TALL-104 cells, flow cytometry, Cherry Pick01; shares compounds with Exocytosis inh; LAMP-1 externalization; stimulated with PMA plus thapsigargin; inhibition, % at 10 µM; 1,500 compounds, 11% hits; AID 651954, 2012; in the data active means inhibition above about 60%;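 further: 0% = stimulated vehicle wells and 100% = unstimulated wells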
* = called active by the depositor.

Screening Cc1ccc(N(CC(=O)NCCc2ccccc2)S(=O)(=O)c2c(C)noc2C)cc1 returned GRK2 inh 4, PP1 inh -4, NadD block -2, Exocytosis inh -1 and Beta2AR agonist -4.
For CN(Cc1cccs1)c1nc(-c2cccnc2)nc2ccccc12 the results were GRK2 inh 0, PP1 inh -9, NadD block -3, Exocytosis inh 84*, Beta2AR agonist 103*, B2AR ag CP1 2.7*, B2AR FAP counter inactive and Exocytosis CP01 21.
Screening CCCc1cc(=O)[nH]c(SCC(=O)Nc2sc3c(c2C(N)=O)CCCC3)n1 returned GRK2 inh 0, NadD block 7, Exocytosis inh 4 and Beta2AR agonist -8.
O=C1Nc2ccccc2C(O)(C(=O)NCc2ccco2)N1c1ccc(Cl)c(Cl)c1 (centres undefined) was read as GRK2 inh 1, PP1 inh -2, NadD block 6, Exocytosis inh -1 and Beta2AR agonist 10.
COc1ccc(OC)c(NC(=O)Nc2cc(NC(=O)Nc3cc(OC)ccc3OC)c(C)nc2C)c1 was read as GRK2 inh 1, PP1 inh 13, NadD block 2, Exocytosis inh 0 and Beta2AR agonist -10.
`O=[N+]([O-])c1ccc(N/N=C/c2sc(N3CCOCC3)nc2-c2ccccc2)c(S(=O)(=O)Nc2ccc(Cl)cc2)c1` gave NadD block 58*, Exocytosis inh 3, Beta2AR agonist -639 and NadD inh conf 5.
COc1ccc(/C=C/C(=O)NCC(=O)N/N=C/c2cc(Br)ccc2OCc2ccccc2)cc1 was read as GRK2 inh 0, PP1 inh -2, NadD block 28*, Exocytosis inh 1, Beta2AR agonist -1 and NadD inh conf -1.
`CSc1nc(SCCO)c2sc3nc(-c4ccco4)c4c(c3c2n1)CC(C)(C)OC4` gave NadD block 60*, Exocytosis inh 3, Beta2AR agonist 100*, B2AR ag CP1 6.5*, B2AR FAP counter inactive and NadD inh conf 21.
For Cc1cc(C(=O)Nn2c(-c3ccc(Br)cc3)nc3ccccc3c2=O)ccc1[N+](=O)[O-] the results were GRK2 inh 10, PP1 inh 0, NadD block 0, Exocytosis inh -2 and Beta2AR agonist 1.
Screening O=C1CN(C(=O)CNCc2ccccc2)c2ccccc2N1 returned GRK2 inh 0, PP1 inh 9, NadD block -1, Exocytosis inh 4 and Beta2AR agonist 16.
CN(C)CCNc1ncnc2c1sc1nc(N3CCOCC3)c3c(c12)CC(C)(C)SC3 was read as GRK2 inh 0, PP1 inh 5, NadD block -9, Exocytosis inh 19 and Beta2AR agonist 21.
`CC1SC(C)C(=O)N(CC(=O)NC2CCCCC2)C1=O` (centres undefined) gave NadD block 3, Exocytosis inh 2 and Beta2AR agonist -2.
For Oc1ccccc1Nc1nc(NCc2ccco2)c2ccccc2n1 the results were GRK2 inh 3, PP1 inh 7, NadD block 2, Exocytosis inh 61*, Beta2AR agonist 51*, B2AR ag CP1 23*, B2AR FAP counter inactive and Exocytosis CP01 89*.
`CCCCc1ccc(NC(=O)CSc2nc(=O)n(CCN(CC)CC)c3c2CCCC3)cc1` gave GRK2 inh 1, PP1 inh 3, NadD block -6, Exocytosis inh 82*, Beta2AR agonist 43*, B2AR ag CP1 103, B2AR FAP counter inactive and Exocytosis CP01 -2.
Screening COc1ccccc1/C=C1\N=C(C(C)(C)C)OC1=O returned GRK2 inh 2, PP1 inh 0, NadD block -1, Exocytosis inh 0 and Beta2AR agonist 8.
COc1ccc(NC(=O)c2c[nH]n3c(=O)cc(C4CCN(C(=O)OC(C)(C)C)CC4)nc23)cc1Cl was read as GRK2 inh 1, PP1 inh 14, NadD block 29*, Exocytosis inh -1, Beta2AR agonist 6 and NadD inh conf 20.
`c1ccc(CN2CCN(c3nc(NCc4ccco4)c4ccccc4n3)CC2)cc1` gave GRK2 inh 1, PP1 inh 3, NadD block -4, Exocytosis inh 67*, Beta2AR agonist 9, B2AR ag CP1 102, B2AR FAP counter inactive and Exocytosis CP01 30.
For c1cc2c(cc1C1CCCCC1)c1c3n2CCCNC3CCC1 (centres undefined) the results were GRK2 inh 0, PP1 inh 7, NadD block 3, Exocytosis inh 77*, Beta2AR agonist 44*, B2AR ag CP1 101, B2AR FAP counter inactive and Exocytosis CP01 7.
`O=C(Nc1ccc(-c2csc(Nc3ccccc3)n2)cc1)c1cc([N+](=O)[O-])cc(C(F)(F)F)c1` gave GRK2 inh 0, PP1 inh 0, NadD block 32*, Exocytosis inh 4, Beta2AR agonist 0 and NadD inh conf 12.
`COc1ccc(CCN2C(=NC(=O)C(C)C)SC3CS(=O)(=O)CC32)cc1OC` (centres undefined) gave GRK2 inh 1, PP1 inh -4, NadD block 1, Exocytosis inh -3 and Beta2AR agonist -4.
`COc1ccc(CCNCC(O)COc2ccc(OC)cc2C(C)(C)C)cc1` (centres undefined) gave GRK2 inh 0, PP1 inh 7, NadD block -19, Exocytosis inh 61*, Beta2AR agonist 45*, B2AR ag CP1 99, B2AR FAP counter inactive and Exocytosis CP01 -5.
C=CCNc1nc(NCc2ccccc2)c(C#N)c2c1CN(C)CC2 was read as GRK2 inh 0, PP1 inh 1, NadD block 1, Exocytosis inh 0 and Beta2AR agonist -22.
